# Source: PubChem BioAssay
# Hits are enriched below; roughly 6.4% of the tested compounds scored in any of these assays.
# Luc counter – counter-screen: inhibitors of Kinase-Glo firefly luciferase; Q27757; Kinase-Glo luciferase, ATP luminescence, 8 min; AID 1379; Potency, µM (top dose mostly 38.3 µM), inactives show at the top dose activity change, negative = inhibition, usual class: inhibitors; 200,000 compounds, 0.28% hits; note: nearly all actives have a fitted effect of over 60% in size
#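 Compound is pinned into ATP-containing buffer (10 uM ATP, imidazole pH 7.2, 7 mM MgCl2). Kinase-Glo luciferase reagent is then added. Light output is recorded following an 8-min room-temperature incubation.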
# Gal4-VP16 FLuc – inhibits Gal4-VP16 luciferase reporter, ROR gamma counter-screen; Drosophila S2 Gal4-VP16 UAS-luciferase, luminescence, 20 h; Potency, µM (titrated, usually from 53.6 µM), without a hit: at the top dose activity, negative = inhibition, most hits filed as inhibitors; 310,000 compounds, 3.5% hits;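 note: Gal4-VP16 expression switched on by copper sulfate through the metallothionein promoter; nearly all actives have a fitted effect of over 50% in size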
# RORg inh – blocks mouse ROR gamma transcriptional activity; P51450; Drosophila S2 Gal4-RORgamma UAS-luciferase reporter, 20 h; Potency, µM (doses to about 53.6 µM), inactives show at the highest dose activity change, negative = inhibition, actives largely listed as inhibitors; 310,000 compounds, 5.4% hits; note: nearly all actives have a fitted effect of over 60% in size
#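 Drosophila S2 cells stably expressing Gal4-DBD/mouse RORγ fusion under metallothionein promoter plus UAS-luciferase; compound 1 h, then 700 uM CuSO4 induction for 20 h at ambient temperature; inhibition read as reduced luminescence.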
# * marks the source's active call; other numbers are inactive results; ? = inconclusive; / = no result shown; [ ] = another dose, or the depositor's remark. Calls come from the whole dose curve; as a rule, active = well fitted curve in the direction sought with a large enough effect; inconclusive = small, poorly fitted or top-dose-only effect, or another doubt; inactive = no such curve, though single readings can be large; an effect the other way counts as inactive or inconclusive. % is set by controls: 0 for no effect and ±100 for the full control effect; potency is the fitted concentration of half-maximal effect.
SMILES,Luc counter,Gal4-VP16 FLuc,RORg inh
COCCCN(C(=S)Nc1c(C)cc(C)cc1C)C(C)c1ccccn1 (stereo unspecified),4%,?,14µM*
COc1ccccc1C/C(N)=N/OC(=O)c1cccc([N+](=O)[O-])c1,6%,-24%,10µM*
CCOC(=O)c1cnc(-n2nc(C)cc2C)nc1Oc1ccc(C#N)cc1,/,-10%,1%
CCc1ccc(NC(=S)NNC(=O)c2ccccc2OC(F)F)cc1,2%,?,-41%
Cc1ccc(C)c(-n2c(-c3csc(C)c3)n[nH]c2=S)c1,-1%,5.6µM*,3.2µM*
CCOc1ccccc1CNC(=O)C1CCN(c2nnc(C)c3c(C)n(-c4ccc(C)cc4)nc23)CC1,/,18µM*,13µM*
CCOC(=O)C1(CCOC)CCN(C(C)CCc2ccc(OC)cc2)CC1 (stereo unspecified),-3%,8%,-12%
Nc1n[nH]c(-c2ccccc2)n1,-5%,7%,-3%
Cc1ccc(S(=O)(=O)CC(=O)Nc2cc(C)on2)cc1,/,0%,-19%
C[N+](C)(N)Cc1csc(-c2ccc(Cl)cc2)n1,-8%[7.66 µM],/,/
O=C(NCc1ccc(/C=N\NC(=O)C(=O)Nc2ccccc2Br)o1)C(=O)Nc1ccccc1,/,?,11µM*
Cc1cccc(NC(=S)Nc2cccc(C)n2)n1,/,6.3µM*,?
COc1cccc(S(=O)(=O)Nc2cccc(C(=O)N3CCCCCC3)c2)c1,-3%,-4%,13%
CCOC(=O)c1sc(N/N=C/c2ccccc2)nc1C,-3%,?,?
CC(=O)/C=C\C1[C@]2(C)CCCC(C)(C)C2CC[C@@]1(C)O (stereo partly specified),-3%,-4%,9%
CCN1C(=O)[C@@H]2Cc3c([nH]c4ccccc34)C(c3cc(OC)c(OC)c(OC)c3)N2C1=S (stereo partly specified),/,19%,17%
Cc1cccc(NC(=S)NC2CCCC2)c1C,/,7.1µM*,7.1µM*
COc1ccc(Cn2c(CCC(=O)NCCC(C)C)nc3ncccc3c2=O)cc1,/,-3%,-1%
Cc1nc(-c2ccccc2)sc1-c1n[nH]c(=S)n1C,1%,-10%,7%
O=C(COc1ccc(/C=N/NC(=O)C(=O)N2CCCCC2)cc1)Nc1ccccc1Cl,2%,-3%,27%
CNc1nc(OC)nc(N(C#N)CN2C(=O)c3ccccc3S2(=O)=O)n1,-3%,-20%,-26%
COc1ccc2c(c1)O[C@@H](c1ccc3c(c1)OCO3)[C@H](OC(=O)N[C@H]1CCCc3ccccc31)C2=O,5%,5%,-1%
Fc1cccc2sc(Nc3nnc(-c4ccco4)o3)nc12,-5%,-8%[0.365 µM],0.13µM*
CNC(=O)c1[nH]cnc1C(=O)Nc1ccc(OC)cc1,/,-70%,5.6µM*
Cc1cc(C)n(CCCNC(=O)CCNS(=O)(=O)c2ccccc2C(F)(F)F)n1,/,-6%,-5%
SMILES,Luc counter,Gal4-VP16 FLuc,RORg inh
COc1ccc(CNc2ncnc3c2[nH]c2ccccc23)cc1,/,6.3µM*,?
CCOc1ccc(N(C(C)C(=O)N2CCCCCC2)S(C)(=O)=O)cc1 (stereo unspecified),/,0%,?
CC(C)(C)OC(=O)CNC(=O)c1[nH]cnc1C(=O)NCCCCCNC(=O)OC(C)(C)C,/,0%,?
CC(=O)N1CCCc2cc(S(=O)(=O)Nc3cccc(C)c3C)ccc21,/,9%,29%
CCOc1ccc(NC(=O)Cn2sc3nc(C)cc(C)c3c2=O)cc1,/,11µM*,?
CCN(CC)C(=O)c1ccc2c(=O)n(Cc3ccc4c(c3)OCO4)c(=S)[nH]c2c1,/,?,11µM*
CCN(C(=O)Cn1cnc2cc([N+](=O)[O-])ccc2c1=O)C1CCS(=O)(=O)C1 (stereo unspecified),-1%,0%,-3%
CC1CCN(CCCn2c(=S)[nH]c3c(sc4ccccc43)c2=O)CC1,2%,-24%,11µM*
Cn1cc(Br)c(C(=O)Nc2ncc(Br)s2)n1,-11%,-5%[10 µM],-1%
NC(=O)CSc1nnnn1-c1ccccc1Cl,1%,1%,18%
C=CCn1c(SCC#N)nc2sc(CC)cc2c1=O,-2%,-11%,19%
CC(C)(C)C(=O)NNc1nc(-c2ccccc2)c2cc(Br)ccc2n1,4%,4%,-18%
CCOC(=O)c1ccc(NC(=S)NCc2ccc(S(N)(=O)=O)cc2)cc1,/,-2%,-6%
O=C1C(Cl)=C(Nc2ccc3cn[nH]c3c2)C(=O)c2ccccc21,/,?,7.1µM*
COc1cc(/C=N/NC(=O)c2cccnc2)ccc1OC(=O)c1ccc2c(c1)OCO2,-3%,-8%,0%
